According to PubChem BioAssay AID2685 (National Center for Advancing Translational Sciences (NCATS), 2010):
Out of some 320,000 compounds screened, about 2,100 (0.66%) were called active. Not shown: some 53% with an inconclusive outcome. Calls come from the whole dose curve; as a rule, active = well fitted inhibition curve with a large enough effect in the signal ratio, with a control signal flat (not every such curve was filed as active); inconclusive = small, poorly fitted or top-dose-only effect, or effect the other way, or a change in a side signal; inactive = flat fitted curve, though single readings scatter; the % refers to the signal ratio. The list comes from a sample in which actives are over-represented; it also holds similar structures and randomly drawn compounds.

Experiment: qHTS Assay for Lipid Storage Modulators in Drosophila S3 Cells;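 for cell number change: cells counted by Cell Tracker Red CMTPX staining in the red channel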; for lipid storage change, negative = inhibition: % is set by controls: 0 for no effect and ±100 for the full control effect
Details: BODIPY lipid droplet fluorescence, 18-24 h, cells fed with added oleic acid; cell number change: measured here: cell count max response; series mostly up to 46.1 µM
How it was run: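 Drosophila S3 cells got compounds at several concentrations plus oleic acid (400 uM solution). Laser-scanning cytometry with 488 nm excitation read lipid droplets at 500-530 nm and cells at 575-640 nm. Percent activity was relative to 20 uM Triacsin C.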
Potency is the fitted concentration of half-maximal effect.

Compound	Potency	cell number change	lipid storage change, negative = inhibition
CC(=O)c1c(C)[nH]c(C(=O)COC(=O)CN(C)S(=O)(=O)c2ccc(Cl)cc2)c1C	5.8 µM (active)		
Cn1c(=O)c2sccc2n2c(CCCC(=O)N3CCCCC3)nnc12	10.3 µM (active)	-19.4%	
CCC(=O)NC(=S)Nc1ccc(NC(=O)c2ccc(Br)o2)cc1		-10.2%	-15.2% [at 9.22 µM] (inactive)
O=C(COC(=O)c1nc(Cl)ccc1Cl)NC1CCCCCC1	inactive		
CCCCN(C)CCn1c(=S)[nH]c2cc(OCC)c(OCC)cc2c1=O	inactive	5.41%	
CC1NC2(C(=O)N(Cc3ccccc3)c3ccccc32)C2C(=O)N(c3ccccc3)C(=O)C12 (stereo not drawn)	inactive		
CC(NC(=O)CSc1n[nH]c(=O)n1C1CC1)C12CC3CC(CC(C3)C1)C2 (stereo not drawn)	inactive	7.42%	
COc1ccc(CCNC(=O)Cn2cccc2C(=O)c2ccccc2C)cc1OC	20.6 µM (active)	-20.4%	
Cc1ccc(S(=O)(=O)N(C)C)cc1NC(=O)COC(=O)c1ccc(Cl)cc1	inactive		
Cc1nc(C)c(C(=O)OCC(=O)Nc2cccc(C)c2C)s1	16.4 µM (active)	-21.3%	
C=CCN1C(=O)C2(OCCCO2)c2ccccc21	inactive	7.72%	
COc1cc(COC(=O)c2cnc(C)cn2)c(OC)cc1Br	0.517 µM (active)	4.62%	
COC(=O)C1C2C=CC3(CN(C(C)c4ccc(OC)cc4)C(=O)C13)O2 (stereo not drawn)	16.4 µM (active)	-5.31%	
CCN(CC)C(=O)C(Oc1ccc(S(=O)(=O)N2CCCC2)cc1[N+](=O)[O-])c1ccccc1 (stereo not drawn)	inactive	3.42%	
COc1cc(/C=C2/C(=N)N3N=C(C)SC3=NC2=O)ccc1OS(=O)(=O)c1ccc(C)cc1	inactive	-5.04%	
N#Cc1c(N)nc2c(c1-c1ccc(F)cc1)c(=O)nc1sccn12	inactive		
CCOc1ccc(NC(=O)CN2C(=O)CSC(C)C2=O)cc1 (stereo not drawn)	inactive	8.89%	
CN(C)CCCN(C(=O)c1ccc(S(=O)(=O)N2CCOCC2)cc1)c1nc2ccc(F)cc2s1	inactive	15.4%	
C=CCn1c(SCC(N)=O)nc2sc3c(c2c1=O)CCC3	inactive	-3.38%	
COc1ccc(S(=O)(=O)N2CCOCC2)cc1NC(=O)CSc1nnc2c(n1)[nH]c1ccccc12	inactive	-0.0197%	
O=C(OCc1ccc(F)cc1)c1cc(=O)c2ccccc2o1	inactive	11.3%	

Compound	Potency	cell number change	lipid storage change, negative = inhibition
Nc1ccc(C(=O)OCCCc2nc3ccccc3[nH]2)cc1	inactive	0.404%	
CCOC(=O)C1(CC2CC2)CCN(C(=O)c2cc(C3CC3)nc3ccccc23)CC1	25.9 µM (active)	-20.4%	
Cc1ccsc1CNC12CC3CC(CC(C3)C1)C2	inactive	10.4%	
NS(=O)(=O)c1cccc(NS(=O)(=O)c2ccc3ccccc3c2)c1	inactive	-9.72%	
O=c1[nH]c(C2CCN(S(=O)(=O)c3ccccc3)CC2)nc2c1nnn2Cc1cccc(Cl)c1	inactive	26.3%	
CC(=O)N1c2c(cc(Br)cc2S(=O)(=O)NCc2ccc3c(c2)OCO3)CC1C (stereo not drawn)	inactive	-27.2%	
COc1ccc(NC(=O)c2oc3ccccc3c2C)cn1	inactive	13.5%	
CCCCN1C(=S)NC[C@@H]1Cc1cccc2ccccc12	inactive	2.45%	
CCN(CC)S(=O)(=O)c1cccc(-c2nnc(SCC(=O)c3cc(C)n(C4CC4)c3C)o2)c1	inactive	13.6%	
CSc1ccccc1NC(=O)CN(c1cccc(C)c1)S(C)(=O)=O	inactive	-13.7%	
Cc1nnc(SCC(=O)NNC(=O)c2ccccc2)n1-c1ccccc1	inactive		
CC(NC(=O)CN(c1ccc(F)cc1)S(C)(=O)=O)c1ccccc1 (stereo not drawn)	4.11 µM (active)	-10.2%	
Cc1cccc(N2CCN(S(=O)(=O)c3c(C)noc3/C=C/N(C)C)CC2)c1C	inactive	12.9%	
Cc1c(/C=N/N=C2\CCC3C4CCc5cc(O)ccc5C4CCC23C)cnn1C (stereo not drawn)	inactive	13.3%	
CCn1c(=O)c(C(=O)Nc2ccccc2C)c(O)c2ccccc21	inactive	4.59%	
Cc1ccc(-n2nc(C)c(C(=O)N3CCN(C(=O)c4ccco4)CC3)c2-n2cccc2)cc1	16.4 µM (active)	-18.3%	
CC(C)n1c(SCC(=O)N2CCN(C)CC2)nc2c1c(=O)n(C)c(=O)n2C	inactive	1.32%	
COc1ccc(S(=O)(=O)N(CC(=O)Nc2cccnc2)c2ccccc2OC)cc1	inactive		
Cc1ccc(OCC(=O)NNC(=S)NC(=O)c2ccc(Br)o2)c(C)c1	inactive	7.54%	
Cc1cc(C)cc(NC(=O)CSc2ncc(S(=O)(=O)c3ccccc3)c(=O)[nH]2)c1	inactive	4.62%	
O=C(c1ccccc1)N1CCC(CC2CC(c3cccc(Br)c3)=NO2)(C(=O)NCC2CCCCC2)CC1 (stereo not drawn)	inactive	21.3%	

Compound	Potency	cell number change	lipid storage change, negative = inhibition
Cc1ccc2c(COC(=O)c3ccccc3OC(F)F)cc(=O)oc2c1	inactive	26.6%	
C=CCn1c(SCc2nc3ccccc3nc2C)nnc1-c1ccoc1C	inactive	-18.3%	
COc1ccc(CNC(=S)Nc2ccccc2)cc1Cl	inactive	0.106%	
CCCc1cc(=O)oc2cc(OCC(=O)NCCc3c[nH]c4ccc(OC)cc34)ccc12	8.2 µM (active)	-12%	
COc1ccc(OC)c(NC(=O)C2CCCCC2C(=O)O)c1 (stereo not drawn)	inactive	2.85%	
Cc1cc(Cl)c2oc(C(=O)N3CCN(C4CCS(=O)(=O)C4)CC3)c(C)c2c1 (stereo not drawn)	inactive	16.7%	
Cc1cc(C(=O)OCC(=O)NC2CCC(C)CC2)c(C)o1 (stereo not drawn)	inactive	1.2%	
CC(C)(C)n1nc2c(c1NC(=O)c1ccc(Br)o1)CS(=O)C2 (stereo not drawn)	inactive	12.2%	
COc1ccc(Cl)cc1NC(=O)COC(=O)c1c(-c2ccccc2)noc1C	inactive	-24.6%	
O=C1N(CC(=O)N2CCc3ccccc32)CCN1Cc1ccc(Cl)cc1	inactive		
COc1ccc(NS(=O)(=O)c2ccc(N3CC(O)=C(c4ccccc4)C3=N)cc2)cc1	inactive	18.3%	
O=C1/C(=C/c2ccccc2)SC(=S)N1C1CCS(=O)(=O)C1 (stereo not drawn)	inactive	7.35%	
COc1cc(NC(C)=O)ccc1NC(=O)c1cc2ccccc2o1	inactive	11.3%	
COc1ccc(N(C)S(=O)(=O)c2cccc(C(=O)NCC(c3ccco3)N3CCCC3)c2)cc1 (stereo not drawn)	inactive	8.75%	
CC(C)n1c(SCC(=O)N2CCCCC2)nc2c1c(=O)n(C)c(=O)n2C	0.116 µM (active)	-23%	
COc1cccc(CNC(=O)CN(C)S(=O)(=O)c2ccc3c(c2)c(=O)n(C)c(=O)n3C)c1	inactive	-15.3%	
S=C(NCC1CCCO1)NC1CCCC1 (stereo not drawn)	1.3 µM (active)		
CCn1cc([N+](=O)[O-])c(C(=O)N2CCCCCC2)n1	inactive	11.5%	
Cc1cc(C)nc(SCC(=O)Nn2cnnc2)n1	inactive	-0.845%	
